In PubChem BioAssay (NCI):
Where “and” joins values, the source holds several entries; their conditions need not be identical. Equal values may be shown once. This is part of a sample that, as a whole, favours compounds with a hit. Of some 83,000 tested, about 20% had one in any assay.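 Interpretation: 100, growth as untreated; towards 0, rising growth inhibition; 0, no net growth; 0 to -100, cell death. Compounds scoring below 10 were considered active.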 Calls of active or inactive are those of the source.

Legend:
Experiment in all cases: NCI-60 one-dose screen, 48 h (100 = growth as untreated, 0 = no growth, -100 = all killed)
Settings in all cases: 10 µM unless noted
HCT-15 colon = tested on: HCT-15 colon
HT29 colon = tested on: HT29 colon
SNB-75 CNS = tested on: SNB-75 CNS
SNB-19 CNS = tested on: SNB-19 CNS
U251 CNS = tested on: U251 CNS
PC-3 prostate = tested on: PC-3 prostate
SK-MEL-5 melanoma = tested on: SK-MEL-5 melanoma
UACC-62 melanoma = tested on: UACC-62 melanoma
LOX IMVI melanoma = tested on: LOX IMVI melanoma
SK-MEL-28 melanoma = tested on: SK-MEL-28 melanoma

Measured: growth

COc1ccc(OC)c(Cn2cc(C#N)c(N)c2C(=O)c2ccc(Br)cc2)c1
active: HT29 colon 4.97%
inactive: HCT-15 colon 26.2% | SNB-75 CNS 50.4% | SNB-19 CNS 55.3% | U251 CNS 26.3% | PC-3 prostate 66% | SK-MEL-5 melanoma 26.6% | UACC-62 melanoma 29.9% | LOX IMVI melanoma 49.6% | SK-MEL-28 melanoma 54.3%

CS(=O)(=O)c1ccc(-n2nc(C(=O)NCc3ccccc3)cc2-c2ccc(Cl)cc2)cc1
inactive: HCT-15 colon 66.3% | HT29 colon 74% | SNB-75 CNS 89.7% | SNB-19 CNS 78.9% | U251 CNS 80.7% | PC-3 prostate 75.5% | SK-MEL-5 melanoma 71.5% | UACC-62 melanoma 73.9% | LOX IMVI melanoma 89.4% | SK-MEL-28 melanoma 112%

Oc1ccc(Cl)c(Nc2nc(SCCN3CCOCC3)nc3c2cnn3CC(Cl)c2ccc(Br)cc2)c1 (stereo not given)
inactive: SNB-75 CNS 11.5% | SNB-19 CNS 37.8% | U251 CNS 23.9% | PC-3 prostate 14.5% | SK-MEL-5 melanoma 16.6% | UACC-62 melanoma 39.9% | SK-MEL-28 melanoma 32%
active: HCT-15 colon 8.41% | HT29 colon 6.18% | LOX IMVI melanoma -59.3%

O=C(N/N=C/c1ccsc1)c1[nH]c2ccc(Br)cc2c1-c1ccccc1
active: HCT-15 colon -62.8% | HT29 colon -62.8% | SNB-75 CNS -32.3% | SNB-19 CNS -41.5% | U251 CNS -89.1% | PC-3 prostate -26.1% | SK-MEL-5 melanoma -97.2% | UACC-62 melanoma -91.6% | LOX IMVI melanoma -100% | SK-MEL-28 melanoma -87.4%

NS(=O)(=O)c1ccc(N2N=C(c3ccc(NC(=O)Nc4ccccc4)cc3)CC2c2ccc(Br)cc2)cc1 (stereo not given)
active: HCT-15 colon -89.1% | HT29 colon -57% | SNB-75 CNS -43.1% | SNB-19 CNS -98.2% | U251 CNS -86.2% | PC-3 prostate -45.2% | SK-MEL-5 melanoma -99.8% | UACC-62 melanoma -96.2% | LOX IMVI melanoma -100% | SK-MEL-28 melanoma -98.1%

O=C(NC(=S)N1CCN(c2ncnc3c2cnn3-c2ccccc2)CC1)c1ccc(Br)cc1
active: SNB-75 CNS 7.89%
inactive: HCT-15 colon 58.3% | HT29 colon 86.4% | SNB-19 CNS 46.6% | U251 CNS 56.5% | PC-3 prostate 64.8% | SK-MEL-5 melanoma 75% | UACC-62 melanoma 60.6% | LOX IMVI melanoma 41.1% | SK-MEL-28 melanoma 77.1%

CS(=O)(=O)Nc1cccc(-n2c(COc3ccc(OC(F)(F)F)cc3)nc3ccccc32)c1
inactive: HCT-15 colon 94.6% and 105% | HT29 colon 103% and 114% | SNB-75 CNS 55.4% and 95.4% | SNB-19 CNS 93.8% and 101% | U251 CNS 85% and 101% | PC-3 prostate 70.7% and 103% | SK-MEL-5 melanoma 78.8% and 106% | UACC-62 melanoma 72.3% and 107% | LOX IMVI melanoma 83.7% and 110% | SK-MEL-28 melanoma 118% and 133%

ClC(Cn1ncc2c(Nc3cccc(Br)c3)nc(SCCN3CCOCC3)nc21)c1ccc(Br)cc1 (stereo not given)
active: HCT-15 colon -76.9% | HT29 colon -43% | U251 CNS -4.38% | SK-MEL-5 melanoma -89.9% | UACC-62 melanoma -44.3% | LOX IMVI melanoma -89.4% | SK-MEL-28 melanoma -46.4%
inactive: SNB-75 CNS 59.8% | SNB-19 CNS 22.5% | PC-3 prostate 21.3%

CN(C(=O)CN1C(=O)/C(=C/c2ccco2)SC1=S)C1CCS(=O)(=O)C1 (stereo not given)
inactive: HCT-15 colon 87.5% | HT29 colon 99.5% | SNB-75 CNS 89% | SNB-19 CNS 95.7% | U251 CNS 102% | PC-3 prostate 102% | SK-MEL-5 melanoma 98.5% | UACC-62 melanoma 90% | LOX IMVI melanoma 91.6% | SK-MEL-28 melanoma 105%

Nc1nc2cc(-c3ccc4ncnc(NCc5ccccc5)c4c3)ccc2o1
inactive: HCT-15 colon 14.1% | HT29 colon 37.2% | SNB-19 CNS 23% | PC-3 prostate 25.2% | UACC-62 melanoma 77.1% | SK-MEL-28 melanoma 10.7%
active: SNB-75 CNS -83.9% | U251 CNS 9.55% | SK-MEL-5 melanoma 0.196% | LOX IMVI melanoma -86.1%

COc1ccc(S(=O)(=O)Nc2ccc(-c3ccc4c(c3)NC(=O)/C4=C\c3ccc[nH]3)cc2)cc1OC
inactive: HCT-15 colon 41.4% | SNB-75 CNS 13.9% | PC-3 prostate 44.5% | SK-MEL-5 melanoma 20.3%
active: HT29 colon 8.82% | SNB-19 CNS 3.61% | U251 CNS -58.5% | UACC-62 melanoma -45.9% | LOX IMVI melanoma -30.1% | SK-MEL-28 melanoma -90.6%

COc1ccc(-c2nc3ccc(-c4nnc(SCc5ccccc5)o4)cc3[nH]2)cc1
inactive: PC-3 prostate 20.1%
active: HCT-15 colon -17.4% | HT29 colon 9.58% | SNB-75 CNS -82.8% | SNB-19 CNS 2.92% | U251 CNS -77.1% | SK-MEL-5 melanoma -21.7% | UACC-62 melanoma -72.3% | LOX IMVI melanoma -96.6% | SK-MEL-28 melanoma -36.3%

Cc1ccc(S(=O)(=O)N(CCn2ccnc2[N+](=O)[O-])CCn2ccnc2[N+](=O)[O-])cc1
inactive: HCT-15 colon 103% | HT29 colon 112% | SNB-75 CNS 96% | SNB-19 CNS 101% | U251 CNS 102% | PC-3 prostate 94.9% | SK-MEL-5 melanoma 99.3% | UACC-62 melanoma 94% | LOX IMVI melanoma 102% | SK-MEL-28 melanoma 106%

COc1ccc2c(c1)C(Sc1ccc(Br)cc1)c1c(nc(N)c(C#N)c1N)O2 (stereo not given)
inactive: HCT-15 colon 76.3% | HT29 colon 91.1% | SNB-75 CNS 80.4% | SNB-19 CNS 80.6% | U251 CNS 77.2% | PC-3 prostate 48.2% | SK-MEL-5 melanoma 85.6% | UACC-62 melanoma 76.4% | LOX IMVI melanoma 16.7% | SK-MEL-28 melanoma 104%

Cn1cc(-c2cc3nc(-c4cn(C)c5ncccc45)cc(N)n3n2)c2cc(F)ccc21
active: HT29 colon 6.68% | SNB-19 CNS 8.57% | U251 CNS -41.8%
inactive: HCT-15 colon 69% | SNB-75 CNS 52.9% | PC-3 prostate 32.5% | SK-MEL-5 melanoma 78.2% | UACC-62 melanoma 80.3% | LOX IMVI melanoma 44.4% | SK-MEL-28 melanoma 92.8%

N/C(=N\c1nc2ccc([N+](=O)[O-])cc2s1)NC(=O)Nc1ccccc1Cl
active: U251 CNS -0.568%
inactive: HCT-15 colon 28.3% | HT29 colon 62.1% | SNB-75 CNS 24.4% | SNB-19 CNS 49.7% | PC-3 prostate 69% | SK-MEL-5 melanoma 44.7% | UACC-62 melanoma 54.8% | LOX IMVI melanoma 29.6% | SK-MEL-28 melanoma 60.5%

COc1ccccc1NC(=O)c1ccc(NC(=O)CCl)s1
active: HCT-15 colon -50.8% | HT29 colon -66.1% | U251 CNS -51.2% | PC-3 prostate -46.7% | SK-MEL-5 melanoma -23.3% | UACC-62 melanoma -83.2% | LOX IMVI melanoma -93.4% | SK-MEL-28 melanoma 1.77%
inactive: SNB-75 CNS 35.9% | SNB-19 CNS 42.1%

O=C(c1ccc(O)cc1)C1[C@H](c2ccccc2Br)[C@@H](c2ccccc2)NC12C(=O)Nc1ccccc12 (stereo not given in full)
active: HT29 colon -7.42% | U251 CNS 7.5% | LOX IMVI melanoma 5.24%
inactive: HCT-15 colon 34.7% | SNB-75 CNS 36.8% | SNB-19 CNS 58.5% | PC-3 prostate 18.2% | SK-MEL-5 melanoma 28.1% | UACC-62 melanoma 31.9% | SK-MEL-28 melanoma 59.3%

CN(C)c1nc(NCCNS(=O)(=O)c2ccc(C3=Nc4c(N)nc(N)nc4NC(c4ccc(Cl)cc4)C3)cc2)nc(N2CCOCC2)n1 (stereo not given)
active: LOX IMVI melanoma -2.54%
inactive: HCT-15 colon 61% | HT29 colon 30% | SNB-75 CNS 57.9% | SNB-19 CNS 46.6% | U251 CNS 49.5% | PC-3 prostate 26.4% | SK-MEL-5 melanoma 20.1% | UACC-62 melanoma 66.6% | SK-MEL-28 melanoma 66.4%

CC(=O)C[n+]1cccc2c3ccccc3ccc21
inactive: HCT-15 colon 97.5% | HT29 colon 93.4% | SNB-75 CNS 113% | SNB-19 CNS 69.8% | U251 CNS 59.9% | PC-3 prostate 85.1% | SK-MEL-5 melanoma 56.6% | UACC-62 melanoma 73.3% | LOX IMVI melanoma 99.8% | SK-MEL-28 melanoma 95.6%

O=C(Cn1c(/C=C/c2ccc([N+](=O)[O-])cc2)nc2ccccc2c1=O)Nc1ccccc1
inactive: HCT-15 colon 85.8% | HT29 colon 45.8% | SNB-75 CNS 38.5% | SNB-19 CNS 37.2% | U251 CNS 69.4% | PC-3 prostate 85.1% | SK-MEL-5 melanoma 82.6% | UACC-62 melanoma 69.6% | LOX IMVI melanoma 58.4% | SK-MEL-28 melanoma 76.1%

O=C(NN1C(=O)/C(=C/C=C/c2ccc([N+](=O)[O-])o2)SC1=S)c1ccc(O)cc1
active: HCT-15 colon -73% | HT29 colon -67.7% | SNB-75 CNS -65.1% | SNB-19 CNS -100% | U251 CNS -91.4% | PC-3 prostate -67.2% | SK-MEL-5 melanoma -100% | UACC-62 melanoma -99.3% | LOX IMVI melanoma -84.8% | SK-MEL-28 melanoma -100%

Cc1ccc(C(=O)Nc2cccc(C(=O)NC(=S)Nc3ccc(S(N)(=O)=O)cc3)c2)cc1
inactive: HCT-15 colon 80.5% | HT29 colon 85.1% | SNB-75 CNS 50.5% | SNB-19 CNS 83.1% | U251 CNS 84.4% | PC-3 prostate 78.9% | SK-MEL-5 melanoma 49.8% | UACC-62 melanoma 69.4% | LOX IMVI melanoma 78.8% | SK-MEL-28 melanoma 79.8%

NC(=O)c1ccc(-c2ccc3ncnc(N4CCc5cc(F)c(Cl)cc54)c3c2)cn1
inactive: HCT-15 colon 59.9% | HT29 colon 91.6% | SNB-75 CNS 106% | SNB-19 CNS 74.3% | U251 CNS 87.4% | PC-3 prostate 50.8% | SK-MEL-5 melanoma 76.2% | UACC-62 melanoma 71.8% | LOX IMVI melanoma 57% | SK-MEL-28 melanoma 91.7%
